# Laboratory results as given in PubChem BioAssay (NCATS).
# Inconclusive results are not listed. Values without a mark were called inactive. Calls of active or inactive are those of the source. Calls follow the shape of the dose curve; as a rule, active = well fitted curve in the direction sought with a large enough effect; inconclusive = small, poorly fitted or top-dose-only effect, or another doubt; inactive = no such curve, though single readings can be large; an effect the other way counts as inactive or inconclusive.
# Test system: WaGa
# Assay: qHTS assay to identify novel small-molecules to repurpose for Merkel cell carcinoma treatment (AID 1296009); also: nearly all actives have a fitted effect of over 60% in size
# Conditions: MCC and control cell lines, CellTiter-Glo viability, 72 h; series mostly up to 46 µM; activity change, negative = cytotoxicity: at the top concentration
# Summary of the method: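 Viability readout: ATP luminescence (CellTiter-Glo) after 72 hr drug exposure at 37 degree celsius. Dose-response format was 8 points for NPC and 11 points for MIPE; data normalized to in-plate controls.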
# % is scaled to controls: 0 for no effect and ±100 for the full control effect; potency is read from the fitted curve at half-maximal effect.
SMILES,Potency,"activity change, negative = cytotoxicity"
Cc1ccc([N+](=O)[O-])[c]2c1[O][Hg]2,335 nM (active),
O=C(N[C@@H]1N=C(c2ccccc2F)c2cccc3c2N(CC3)C1=O)c1cc2ccccc2[nH]1,,3.48%
OC(O)C(Cl)(Cl)Cl,,6.57%
CCCOC(=O)Cc1ccc(OCC(=O)N(CC)CC)c(OC)c1,,13.9%
COP(=O)(OC)C(O)C(Cl)(Cl)Cl (stereo not given),,5.96%
COCC(=O)N(c1c(C)cccc1C)C(C)C(=O)OC (stereo not given),,17.3%
C[C@@H]1CN(C2CCC(C#N)(c3ccc(F)cc3)CC2)CC[C@]1(C(=O)O)c1ccccc1 (stereo not given in full),,3.47%
O=C(O)c1nn(Cc2ccc(Cl)cc2Cl)c2ccccc12,inactive,
Cc1ccc(N=CN(C)C=Nc2ccc(C)cc2C)c(C)c1,,23.4%
COC(=O)C1=CCCN(C)C1,inactive,
O=C(CCCN1CCC(n2c(=O)[nH]c3ccccc32)CC1)c1ccc(F)cc1,,-0.783%
O=C1CN2CCOC2(c2ccccc2Cl)c2cc(Cl)ccc2N1 (stereo not given),,11.2%
C[C@H]1CNCCc2ccc(Cl)cc21,,-2.5%
COc1cc(N)c(Cl)cc1C(=O)NC1CN2CCC1CC2 (stereo not given),,6.05%
O=C(O)Cc1ccccc1,,-1.3%
C1CN2CCC1CC2,,12.5%
CN1C(=O)CN=C(c2ccccc2)c2cc([N+](=O)[O-])ccc21,,6.07%
O=C(CBr)Nc1ccc(Cl)cc1C(=O)c1ccccc1F,,-10.3%
CCOC(=O)NC(O)C(Cl)(Cl)Cl (stereo not given),,9.14%

SMILES,Potency,"activity change, negative = cytotoxicity"
CC(C)C(Br)C(=O)NC(N)=O (stereo not given),,-2.46%
COP(=O)(OC)OC=C(Cl)Cl,,18%
COc1cc(C[C@@H](C)N)c(OC)cc1Br,,-15.1% [at 92.7 µM]
CC(CC(C(N)=O)(c1ccccc1)c1ccccc1)N(C)C (stereo not given),,12.6%
Cc1nc2ccccc2c(=O)n1-c1ccccc1Cl,,-13.3% [at 92.7 µM]
CCS(=O)(=O)C(C)(C)S(=O)(=O)CC,,7.22%
O=c1[nH]c2cc(Cl)ccc2n1C1CCNCC1,,11.4%
C[N+]1(CCC(C(N)=O)(c2ccccc2)c2ccccc2)CCCCC1,,-2.81%
COP(=S)(OC)Oc1ccc(Sc2ccc(OP(=S)(OC)OC)cc2)cc1,,8.72%
NC(=O)OCCCc1ccccc1,,10.9%
CCOP(=S)(OCC)O/N=C(\C#N)c1ccccc1,,13.7%
CCN1CCCC1CNC(=O)C(O)(c1ccccc1)c1ccccc1 (stereo not given),,10.8%
CCC1(CC)C(=O)NC(=O)NC1=O,,2.02%
CC(C)(O)C(Cl)(Cl)Cl,,9.59%
c1ccc2nc(N3CCNCC3)ccc2c1,,-4.39%
CCOC(=O)C(c1c(O)c2ccccc2oc1=O)c1c(O)c2ccccc2oc1=O,,23%
CC(C)(C)OC(=O)c1ncn2c1[C@@H]1CCCN1C(=O)c1c(Br)cccc1-2,,4.66%
CC(C(O)c1ccccc1)N(C)C/C=C/c1ccccc1 (stereo not given),,-17.2%

# Test system: C33A
# Assay: Primary qHTS to identify gynecologic anti-cancer compounds using libraries of approved drugs and bioactive compounds (AID 1345084); also: nearly all actives have a fitted effect of over 55% in size
# Conditions: Gynecologic cancer cell panel viability, ATPlite luminescence, 48 h; series mostly up to 57.5 µM; activity change, negative = cytotoxicity: at the top concentration
# Summary of the method: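 Measured: luminescence after ATPlite addition (15 min, RT). Exposure: 48 h, 37 C, 5% CO2.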
SMILES,Potency,"activity change, negative = cytotoxicity"
Cc1ccc([N+](=O)[O-])[c]2c1[O][Hg]2,4470 nM (active),
CC1Sc2c(C(=O)O)c(=O)c3cc(F)c(N4CCNCC4)cc3n21 (stereo not given),,2.06%
OC(O)C(Cl)(Cl)Cl,,3.04%
CCCOC(=O)Cc1ccc(OCC(=O)N(CC)CC)c(OC)c1,,-2.39% [at 25.3 µM]
COP(=O)(OC)C(O)C(Cl)(Cl)Cl (stereo not given),,7.32%
COCC(=O)N(c1c(C)cccc1C)C(C)C(=O)OC (stereo not given),,5.38%
C[C@@H]1CN(C2CCC(C#N)(c3ccc(F)cc3)CC2)CC[C@]1(C(=O)O)c1ccccc1 (stereo not given in full),,3.49%
O=C(O)c1nn(Cc2ccc(Cl)cc2Cl)c2ccccc12,,17.9%
Cc1ccc(N=CN(C)C=Nc2ccc(C)cc2C)c(C)c1,,-6.11%
COC(=O)C1=CCCN(C)C1,,12.1%
O=C(CCCN1CCC(n2c(=O)[nH]c3ccccc32)CC1)c1ccc(F)cc1,,-4.04%
O=C1CN2CCOC2(c2ccccc2Cl)c2cc(Cl)ccc2N1 (stereo not given),,8.43%
C[C@H]1CNCCc2ccc(Cl)cc21,,-9.73%
COc1cc(N)c(Cl)cc1C(=O)NC1CN2CCC1CC2 (stereo not given),,5.38%
O=C(O)Cc1ccccc1,,21%
C1CN2CCC1CC2,,1.15%
CN1C(=O)CN=C(c2ccccc2)c2cc([N+](=O)[O-])ccc21,,6.29%
O=C(CBr)Nc1ccc(Cl)cc1C(=O)c1ccccc1F,,4.5%
CCOC(=O)NC(O)C(Cl)(Cl)Cl (stereo not given),,4.89%

SMILES,Potency,"activity change, negative = cytotoxicity"
CC(C)C(Br)C(=O)NC(N)=O (stereo not given),,8.82%
COP(=O)(OC)OC=C(Cl)Cl,,4.99%
COc1cc(C[C@@H](C)N)c(OC)cc1Br,,7.59% [at 116 µM]
ClCCCN1CCN(c2cccc(Cl)c2)CC1,,-1.57%
CC(CC(C(N)=O)(c1ccccc1)c1ccccc1)N(C)C (stereo not given),,3.16%
Cc1nc2ccccc2c(=O)n1-c1ccccc1Cl,,-13.6% [at 116 µM]
CCS(=O)(=O)C(C)(C)S(=O)(=O)CC,,-2.77%
O=c1[nH]c2cc(Cl)ccc2n1C1CCNCC1,,11.6%
C[N+]1(CCC(C(N)=O)(c2ccccc2)c2ccccc2)CCCCC1,,2.88%
COP(=S)(OC)Oc1ccc(Sc2ccc(OP(=S)(OC)OC)cc2)cc1,,1.58%
NC(=O)OCCCc1ccccc1,,2.73%
CCOP(=S)(OCC)O/N=C(\C#N)c1ccccc1,,-9.85%
CCN1CCCC1CNC(=O)C(O)(c1ccccc1)c1ccccc1 (stereo not given),,14%
CCC1(CC)C(=O)NC(=O)NC1=O,,2.2%
CC(C)(O)C(Cl)(Cl)Cl,,2.07%
c1ccc2nc(N3CCNCC3)ccc2c1,,-7.8%
CCOC(=O)C(c1c(O)c2ccccc2oc1=O)c1c(O)c2ccccc2oc1=O,,2.37%
CC(C)(C)OC(=O)c1ncn2c1[C@@H]1CCCN1C(=O)c1c(Br)cccc1-2,,5.09%
CC(C(O)c1ccccc1)N(C)C/C=C/c1ccccc1 (stereo not given),,-5.54%
